Values joined by “and” are separate entries in the source; they are usually repeats but may differ in a detail not shown here. Identical values can stand only once. Results filed as inconclusive are left out. Active and inactive are the calls of the source.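 How the source made its calls, unless noted: active means normalized viability below 100% at a tested concentration; inactive means the rest.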
Assays:
[1] = growth inhibition of DIPG cells – cell-based, MIPE4.0 library, CellTiter-Glo luminescence, qHTS (AID 1347066; cut-off not given, nearly all actives have AC50 up to about 30 µM;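 further: cells exposed to compound for 48 hours before readout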); details: SU-DIPG-VI viability, CellTiter-Glo ATP luminescence
[2] = viability loss with induced miR-34 in A549 – imaging, A549 dox-inducible miR-34, nuclei and caspase counts, primary screen (AID 1347080;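 active means compounds whose cell count with miR-34 switched on is under 0.7 times the count with it off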); details: A549 miR-34 inducible, Hoechst nuclei count, 48 h
[3] = MELAS cybrid and Rieske KO viability enhancers – cell-based, MELAS cybrids, Rieske KO mouse fibroblasts, CellTiter-Glo, primary screen (AID 1508586;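 active means mean z-score across replicates of 1.96 or higher in either the MELAS or the Rieske mutant cell line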;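 further: z relative to plate mean and SD of compound and empty wells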); details: low glucose
[4] = blockers of cellular phospholipid synthesis – cell-based, LOPAC library, screen 4, primary screen (AID 1347384; call rule not given here); details: animal cells, phospholipid biosynthesis inhibition screen; at 10 µM
[5] = JHH-DIPG-1 glioma cell viability, MIPE5.0 library, CellTiter-Glo luminescence, qHTS (AID 1347067; cut-off not given, nearly all actives have AC50 up to about 26 µM;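 further: cells exposed to compound for 48 hours before readout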); details: JHH-DIPG-1 glioma viability, CellTiter-Glo ATP luminescence
[6] = compounds altering HSF1 focus formation in cells – imaging, Selleck Cancer Library (AID 1347162; in the data active means plate-normalised HSF1 focus index below about 0.46); details: human cells, HSF1 nuclear foci imaging, at 10 µM; SSMD: measured here: HSF1 foci SSMD mean; cell count: measured here: cell number; plate-normalised HSF1 focus index: stronger effect = lower value
[7] = drug combination growth inhibition, ovarian cancer – cell-based, oncology-focused library, rucaparib conditional, profiling panel (AID 1508598); details: patient-derived ovarian cancer cells, CellTiter-Glo viability, 144 h, stronger effect = lower value
[8] = stronger effect = lower value, cell number ratio, induced over uninduced
[9] = measured here: relative caspase fold change +Dox/-Dox
[10] = measured here: total cells with miR-34 induction, stronger effect = lower value
[11] = measured here: total cells without miR-34 induction
[12] = MELAS cybrid survival, CellTiter-Glo 48 h, stronger effect = higher value
[13] = Rieske KO mouse fibroblast survival, CellTiter-Glo 72 h

CCn1cc(C(=O)O)c(=O)c2cc(F)c(N3CCNCC3)nc21
9160 and 12300 and 10800: cell count [2, 11]
0.647 and 0.794 and 0.23: z-score [3, 13]
0.759 and 2.37 and 1.38: fold change [2, 9]
8750 and 11500 and 9060: cell count [2, 10]
inactive: outcome [1] | fold change [2, 8] 0.955 and 0.936 and 0.839 | z-score [3, 12] -0.278 and 0.526 and -0.113

Nc1ccn([C@H]2CC[C@@H](CO)O2)c(=O)n1
-0.157 and -0.525: z-score [3, 13]
9340 and 9420 and 10000: cell count [2, 11]
inactive: outcome [1] | fold change [2, 8] 1 and 0.95 and 0.852 | outcome [4] | z-score [3, 12] -0.041 and 0.441
9380 and 8950 and 8540: cell count [2, 10]
0.845 and 0.908 and 1.17: fold change [2, 9]

CCc1c2c(nc3ccc(OC(=O)N4CCC(N5CCCCC5)CC4)cc13)-c1cc3c(c(=O)n1C2)COC(=O)[C@]3(O)CC
1660 and 2170 and 2350: cell count [2, 10]
-0.882 and -1.55: z-score [3, 13]
-0.515: SSMD [6]
2270 and 2120 and 2140: cell count [2, 11]
inactive: outcome [1] | fold change [2, 8] 0.732 and 1.02 and 1.1 | plate-normalised HSF1 focus index [6] 0.983 | z-score [3, 12] -0.914 and -2.14 | viability ([7]; at 0.000305 µM, OCI-C5x cells, with rucaparib 10 µM, 100% = cells with rucaparib alone) 118% | viability ([7]; at 0.000305 µM, OCI-C5x cells, without rucaparib) 117% | viability ([7]; at 0.000305 µM, OCI-P5x cells, with rucaparib 20 µM, 100% = cells with rucaparib alone) 102% | viability ([7]; at 0.000305 µM, OCI-P5x cells, without rucaparib) 105% | viability ([7]; at 0.00122 µM, OCI-C5x cells, with rucaparib 10 µM, 100% = cells with rucaparib alone) 121% | viability ([7]; at 0.00122 µM, OCI-C5x cells, without rucaparib) 124% | viability ([7]; at 0.00122 µM, OCI-P5x cells, with rucaparib 20 µM, 100% = cells with rucaparib alone) 104% | viability ([7]; at 0.00122 µM, OCI-P5x cells, without rucaparib) 105% | viability ([7]; at 0.00488 µM, OCI-C5x cells, with rucaparib 10 µM, 100% = cells with rucaparib alone) 107% | viability ([7]; at 0.00488 µM, OCI-C5x cells, without rucaparib) 112% | viability ([7]; at 0.00488 µM, OCI-P5x cells, with rucaparib 20 µM, 100% = cells with rucaparib alone) 108% | viability ([7]; at 0.00488 µM, OCI-P5x cells, without rucaparib) 106% | viability ([7]; at 0.0195 µM, OCI-C5x cells, with rucaparib 10 µM, 100% = cells with rucaparib alone) 115% | viability ([7]; at 0.0195 µM, OCI-C5x cells, without rucaparib) 124% | viability ([7]; at 0.0195 µM, OCI-P5x cells, with rucaparib 20 µM, 100% = cells with rucaparib alone) 101% | viability ([7]; at 0.0195 µM, OCI-P5x cells, without rucaparib) 105% | viability ([7]; at 0.0781 µM, OCI-C5x cells, with rucaparib 10 µM, 100% = cells with rucaparib alone) 115% | viability ([7]; at 0.0781 µM, OCI-C5x cells, without rucaparib) 109% | viability ([7]; at 0.0781 µM, OCI-P5x cells, without rucaparib) 102% | viability ([7]; at 0.313 µM, OCI-C5x cells, without rucaparib) 106%
active: AC50 [5] 23.5 µM | viability ([7]; at 0.0781 µM, OCI-P5x cells, with rucaparib 20 µM, 100% = cells with rucaparib alone) 89.3% | viability ([7]; at 0.313 µM, OCI-C5x cells, with rucaparib 10 µM, 100% = cells with rucaparib alone) 94% | viability ([7]; at 0.313 µM, OCI-P5x cells, with rucaparib 20 µM, 100% = cells with rucaparib alone) 81.1% | viability ([7]; at 0.313 µM, OCI-P5x cells, without rucaparib) 89.6% | viability ([7]; at 1.25 µM, OCI-C5x cells, with rucaparib 10 µM, 100% = cells with rucaparib alone) 70.2% | viability ([7]; at 1.25 µM, OCI-C5x cells, without rucaparib) 87% | viability ([7]; at 1.25 µM, OCI-P5x cells, with rucaparib 20 µM, 100% = cells with rucaparib alone) 64.9% | viability ([7]; at 1.25 µM, OCI-P5x cells, without rucaparib) 57.1% | viability ([7]; at 5 µM, OCI-C5x cells, with rucaparib 10 µM, 100% = cells with rucaparib alone) 50.5% | viability ([7]; at 5 µM, OCI-C5x cells, without rucaparib) 36.9% | viability ([7]; at 5 µM, OCI-P5x cells, with rucaparib 20 µM, 100% = cells with rucaparib alone) 34.4% | viability ([7]; at 5 µM, OCI-P5x cells, without rucaparib) 21.1%
1.79 and 1.27 and 1.62: fold change [2, 9]
7510: cell count [6]

— PubChem BioAssay
